Data reported in ChEMBL document CHEMBL2218924, “A broad activity screen in support of a chemogenomic map for kinase signalling research and drug discovery” (Biochem J, 2013).

What was measured:
[1] = target: T1, Serine/threonine-protein kinase TBK1 (Homo sapiens) (UniProt Q9UHD2); conditions: at 10 µM
T1 sequence (whole entry): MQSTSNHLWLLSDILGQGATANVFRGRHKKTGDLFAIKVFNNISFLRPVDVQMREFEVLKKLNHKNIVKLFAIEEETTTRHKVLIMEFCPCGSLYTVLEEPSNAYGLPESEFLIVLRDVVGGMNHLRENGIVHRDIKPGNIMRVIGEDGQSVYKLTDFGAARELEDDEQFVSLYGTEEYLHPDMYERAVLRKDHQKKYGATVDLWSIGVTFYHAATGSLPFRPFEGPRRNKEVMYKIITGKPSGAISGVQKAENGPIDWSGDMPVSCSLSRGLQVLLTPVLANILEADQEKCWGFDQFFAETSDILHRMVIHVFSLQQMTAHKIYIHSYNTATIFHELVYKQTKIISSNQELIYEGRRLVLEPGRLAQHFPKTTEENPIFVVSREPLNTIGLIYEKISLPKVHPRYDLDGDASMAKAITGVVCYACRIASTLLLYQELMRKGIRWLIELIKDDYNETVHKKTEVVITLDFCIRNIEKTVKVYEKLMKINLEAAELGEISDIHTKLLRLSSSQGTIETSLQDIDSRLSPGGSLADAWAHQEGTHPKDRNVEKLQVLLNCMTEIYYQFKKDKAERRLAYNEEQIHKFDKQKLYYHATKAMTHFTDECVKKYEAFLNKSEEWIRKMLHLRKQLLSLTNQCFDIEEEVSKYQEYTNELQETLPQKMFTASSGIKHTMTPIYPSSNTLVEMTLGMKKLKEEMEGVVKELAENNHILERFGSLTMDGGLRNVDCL

[2] = target: T2, TGF-beta receptor type-1 (Homo sapiens) (UniProt P36897); conditions: at 1 µM
T2 sequence (whole entry): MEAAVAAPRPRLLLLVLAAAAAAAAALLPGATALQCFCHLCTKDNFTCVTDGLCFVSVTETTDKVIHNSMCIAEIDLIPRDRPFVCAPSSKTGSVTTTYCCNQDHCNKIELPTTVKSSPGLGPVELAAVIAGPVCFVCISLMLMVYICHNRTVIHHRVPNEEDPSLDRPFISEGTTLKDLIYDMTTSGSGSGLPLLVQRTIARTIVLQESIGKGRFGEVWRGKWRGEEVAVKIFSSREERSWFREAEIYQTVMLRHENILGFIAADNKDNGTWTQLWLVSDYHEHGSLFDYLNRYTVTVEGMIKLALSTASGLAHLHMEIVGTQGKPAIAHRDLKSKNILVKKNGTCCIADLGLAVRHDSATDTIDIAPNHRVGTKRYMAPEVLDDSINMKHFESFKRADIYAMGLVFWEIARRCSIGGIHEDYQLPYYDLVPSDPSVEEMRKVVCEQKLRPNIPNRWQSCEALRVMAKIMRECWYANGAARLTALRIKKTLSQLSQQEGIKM

[3] = target: T2, TGF-beta receptor type-1 (Homo sapiens); conditions: at 10 µM
[4] = target: Insulin-like growth factor 1 receptor (Homo sapiens) (UniProt P08069); conditions: at 1 µM
[5] = target: Insulin-like growth factor 1 receptor (Homo sapiens) (UniProt P08069); conditions: at 10 µM
[6] = target: T3, Inhibitor of nuclear factor kappa-B kinase subunit alpha (Homo sapiens) (UniProt O15111); conditions: at 1 µM
T3 sequence (whole entry): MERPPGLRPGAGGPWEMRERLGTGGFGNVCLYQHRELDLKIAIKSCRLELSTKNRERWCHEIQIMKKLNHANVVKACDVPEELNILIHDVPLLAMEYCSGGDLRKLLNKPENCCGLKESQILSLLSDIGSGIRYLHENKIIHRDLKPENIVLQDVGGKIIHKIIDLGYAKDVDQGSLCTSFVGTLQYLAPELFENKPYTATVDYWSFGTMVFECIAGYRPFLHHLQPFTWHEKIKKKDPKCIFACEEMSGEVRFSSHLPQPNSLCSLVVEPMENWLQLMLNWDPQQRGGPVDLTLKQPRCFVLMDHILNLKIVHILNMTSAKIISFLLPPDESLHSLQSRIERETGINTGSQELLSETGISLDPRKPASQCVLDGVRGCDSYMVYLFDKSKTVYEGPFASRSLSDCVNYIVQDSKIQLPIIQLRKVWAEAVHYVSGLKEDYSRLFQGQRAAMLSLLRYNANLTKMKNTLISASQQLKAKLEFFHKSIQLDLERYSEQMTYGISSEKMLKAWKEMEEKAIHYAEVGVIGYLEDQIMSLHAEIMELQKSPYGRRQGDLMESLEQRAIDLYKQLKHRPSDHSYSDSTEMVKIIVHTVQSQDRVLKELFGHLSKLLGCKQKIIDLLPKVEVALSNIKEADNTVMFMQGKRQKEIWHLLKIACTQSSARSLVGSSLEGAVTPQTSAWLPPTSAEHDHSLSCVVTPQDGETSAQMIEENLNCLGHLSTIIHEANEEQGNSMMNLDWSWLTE

[7] = target: T3, Inhibitor of nuclear factor kappa-B kinase subunit alpha (Homo sapiens); conditions: at 10 µM
[8] = target: T4, Inhibitor of nuclear factor kappa-B kinase subunit beta (Homo sapiens) (UniProt O14920); conditions: at 1 µM
T4 sequence (whole entry): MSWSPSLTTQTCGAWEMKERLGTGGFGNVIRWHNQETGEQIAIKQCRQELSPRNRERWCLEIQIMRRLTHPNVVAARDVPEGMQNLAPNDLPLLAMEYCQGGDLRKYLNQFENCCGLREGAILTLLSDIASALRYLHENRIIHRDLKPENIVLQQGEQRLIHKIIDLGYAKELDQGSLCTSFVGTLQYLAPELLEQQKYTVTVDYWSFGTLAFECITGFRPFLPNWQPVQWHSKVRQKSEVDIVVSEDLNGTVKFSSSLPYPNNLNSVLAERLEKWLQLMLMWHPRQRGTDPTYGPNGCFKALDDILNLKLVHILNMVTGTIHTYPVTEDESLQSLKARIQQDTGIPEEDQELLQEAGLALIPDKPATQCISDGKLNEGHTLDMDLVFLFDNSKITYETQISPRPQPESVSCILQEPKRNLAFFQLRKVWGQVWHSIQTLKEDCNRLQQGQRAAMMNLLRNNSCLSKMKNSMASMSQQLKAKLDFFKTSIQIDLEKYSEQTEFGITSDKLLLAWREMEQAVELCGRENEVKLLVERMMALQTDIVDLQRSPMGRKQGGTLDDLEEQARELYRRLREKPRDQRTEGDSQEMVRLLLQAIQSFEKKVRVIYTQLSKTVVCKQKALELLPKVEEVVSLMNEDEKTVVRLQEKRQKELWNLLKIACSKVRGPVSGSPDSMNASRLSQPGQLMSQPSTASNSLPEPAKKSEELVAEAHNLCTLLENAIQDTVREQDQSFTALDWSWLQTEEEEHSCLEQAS

[9] = target: T4, Inhibitor of nuclear factor kappa-B kinase subunit beta (Homo sapiens); conditions: at 10 µM
[10] = target: Insulin receptor (Homo sapiens) (UniProt P06213); conditions: at 1 µM
Insulin receptor (Homo sapiens), sequence (P06213 28-758 limits assumed): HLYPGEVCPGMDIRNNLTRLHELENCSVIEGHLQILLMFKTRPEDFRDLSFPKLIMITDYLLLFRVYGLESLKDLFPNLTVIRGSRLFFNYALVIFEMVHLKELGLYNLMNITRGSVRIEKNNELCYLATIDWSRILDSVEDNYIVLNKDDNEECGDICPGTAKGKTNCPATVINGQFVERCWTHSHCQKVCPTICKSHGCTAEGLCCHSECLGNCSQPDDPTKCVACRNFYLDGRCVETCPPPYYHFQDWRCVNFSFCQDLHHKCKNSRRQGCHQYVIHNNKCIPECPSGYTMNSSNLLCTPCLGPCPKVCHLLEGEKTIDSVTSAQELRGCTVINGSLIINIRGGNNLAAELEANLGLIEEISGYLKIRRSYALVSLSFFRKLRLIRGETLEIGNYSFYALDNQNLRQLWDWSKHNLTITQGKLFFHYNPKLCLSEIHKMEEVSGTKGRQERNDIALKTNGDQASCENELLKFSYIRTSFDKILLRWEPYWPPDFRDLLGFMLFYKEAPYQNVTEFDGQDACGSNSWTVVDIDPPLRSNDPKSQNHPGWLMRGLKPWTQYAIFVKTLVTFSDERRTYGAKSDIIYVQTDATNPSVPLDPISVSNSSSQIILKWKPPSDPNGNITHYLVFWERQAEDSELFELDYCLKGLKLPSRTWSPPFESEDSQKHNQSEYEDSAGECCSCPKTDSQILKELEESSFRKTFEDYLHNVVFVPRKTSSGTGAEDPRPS
Insulin receptor (Homo sapiens), sequence (P06213 763-1382 limits assumed): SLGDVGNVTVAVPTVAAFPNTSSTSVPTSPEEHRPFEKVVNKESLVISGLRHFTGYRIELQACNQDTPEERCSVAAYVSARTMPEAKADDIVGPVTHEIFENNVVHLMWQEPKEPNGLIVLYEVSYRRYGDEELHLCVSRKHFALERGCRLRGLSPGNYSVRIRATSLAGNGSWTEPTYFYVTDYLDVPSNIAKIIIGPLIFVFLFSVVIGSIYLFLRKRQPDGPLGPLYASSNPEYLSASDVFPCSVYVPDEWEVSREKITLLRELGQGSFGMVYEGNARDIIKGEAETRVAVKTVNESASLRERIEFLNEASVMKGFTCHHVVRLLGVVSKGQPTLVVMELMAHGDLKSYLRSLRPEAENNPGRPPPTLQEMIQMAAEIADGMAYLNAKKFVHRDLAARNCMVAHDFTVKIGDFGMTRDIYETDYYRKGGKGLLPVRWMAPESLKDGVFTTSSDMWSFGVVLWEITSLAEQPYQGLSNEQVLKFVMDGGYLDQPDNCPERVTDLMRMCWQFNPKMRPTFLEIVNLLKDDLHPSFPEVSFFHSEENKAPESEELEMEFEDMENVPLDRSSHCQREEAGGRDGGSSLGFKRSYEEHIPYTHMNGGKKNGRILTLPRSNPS

Insulin-like growth factor 1 receptor (Homo sapiens), sequence (P08069 31-736 limits assumed): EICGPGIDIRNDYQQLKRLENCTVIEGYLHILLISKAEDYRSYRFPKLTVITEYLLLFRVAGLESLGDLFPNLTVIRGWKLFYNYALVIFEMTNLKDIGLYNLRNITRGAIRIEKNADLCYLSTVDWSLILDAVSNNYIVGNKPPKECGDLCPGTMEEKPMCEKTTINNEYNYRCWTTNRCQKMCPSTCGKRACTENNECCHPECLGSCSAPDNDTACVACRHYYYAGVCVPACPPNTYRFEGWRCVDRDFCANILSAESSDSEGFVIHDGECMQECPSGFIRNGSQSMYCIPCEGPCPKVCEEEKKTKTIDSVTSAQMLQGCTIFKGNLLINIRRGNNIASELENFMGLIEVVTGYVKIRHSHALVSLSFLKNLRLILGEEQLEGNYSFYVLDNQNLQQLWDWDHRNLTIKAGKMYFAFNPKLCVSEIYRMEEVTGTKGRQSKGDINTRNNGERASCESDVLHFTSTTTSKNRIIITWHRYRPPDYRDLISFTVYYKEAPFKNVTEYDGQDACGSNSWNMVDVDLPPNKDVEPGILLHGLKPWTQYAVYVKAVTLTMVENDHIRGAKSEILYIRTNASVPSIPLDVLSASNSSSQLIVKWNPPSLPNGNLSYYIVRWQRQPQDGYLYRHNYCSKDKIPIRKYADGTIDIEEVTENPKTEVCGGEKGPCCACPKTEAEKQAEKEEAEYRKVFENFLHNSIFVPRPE
Insulin-like growth factor 1 receptor (Homo sapiens), sequence (P08069 741-1367 limits assumed): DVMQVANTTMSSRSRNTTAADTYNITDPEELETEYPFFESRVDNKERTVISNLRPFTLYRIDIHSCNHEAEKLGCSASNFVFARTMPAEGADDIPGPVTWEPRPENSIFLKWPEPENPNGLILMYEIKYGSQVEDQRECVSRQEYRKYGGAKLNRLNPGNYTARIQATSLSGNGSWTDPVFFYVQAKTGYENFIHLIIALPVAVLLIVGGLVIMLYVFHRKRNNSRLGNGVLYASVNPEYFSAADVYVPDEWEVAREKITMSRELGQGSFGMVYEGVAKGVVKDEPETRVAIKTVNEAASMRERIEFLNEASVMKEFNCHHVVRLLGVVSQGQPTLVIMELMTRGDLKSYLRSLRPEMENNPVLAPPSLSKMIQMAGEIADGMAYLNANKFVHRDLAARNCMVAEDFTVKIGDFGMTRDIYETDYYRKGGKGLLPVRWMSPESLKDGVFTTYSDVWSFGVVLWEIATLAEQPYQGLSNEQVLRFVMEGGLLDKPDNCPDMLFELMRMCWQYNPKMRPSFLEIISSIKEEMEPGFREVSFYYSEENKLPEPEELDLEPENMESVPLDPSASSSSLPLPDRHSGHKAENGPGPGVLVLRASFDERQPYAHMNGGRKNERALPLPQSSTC

For `O=C(Nc1cccc(Nc2cc(Nc3cccc(C(F)(F)F)c3)ncn2)c1)C1CC1`, the residual activity [1] was 61%, the residual activity [2] was 89% and the residual activity [3] was 77%. The residual activity [4] was 98%, the residual activity [5] was 89% and the residual activity [6] was 108%. For the same molecule, the residual activity [7] was 125%, the residual activity [8] was 99% and the residual activity [9] was 96%. For the same molecule, the residual activity [10] was 105%.
